# High-throughput results (PubChem)
# D1 potentiator: enhances dopamine response at the human D1 receptor | HEK293 TREx D1 cells, calcium flux, dopamine EC20 potentiation | 360,000 compounds, 0.036% hits | potentiation, % at 10 µM | AID 504651 | P21728; in the data active = potentiation above about 30%; note: 0% is about no effect
# TRHR ag: TRH receptor (human) agonism. P34981. 360,000 compounds, 0.18% hits. AID 493084. TRHR cells, calcium flux fluo-8, FDSS agonist mode. activation, % at 2 µM; note: 0% is about no effect
# Target sequence (P34981 whole entry, looked up): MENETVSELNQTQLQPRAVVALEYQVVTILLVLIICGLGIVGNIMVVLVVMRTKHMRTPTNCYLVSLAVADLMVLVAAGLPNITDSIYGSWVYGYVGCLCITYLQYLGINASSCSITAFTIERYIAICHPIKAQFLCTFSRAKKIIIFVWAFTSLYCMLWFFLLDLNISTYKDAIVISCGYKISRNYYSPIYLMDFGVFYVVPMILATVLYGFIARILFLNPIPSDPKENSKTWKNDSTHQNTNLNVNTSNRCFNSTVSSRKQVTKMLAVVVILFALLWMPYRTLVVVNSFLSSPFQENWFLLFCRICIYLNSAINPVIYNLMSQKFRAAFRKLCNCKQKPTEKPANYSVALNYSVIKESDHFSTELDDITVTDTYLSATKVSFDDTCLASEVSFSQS
#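 In this calcium-flux screen, cells bearing human TRHR are dye-loaded with fluo-8, baselined for 10 cycles, then exposed to library compounds; positive kinetic calcium responses during the agonist phase mark hits, with TRH as control.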
# D1 antag: antagonists of human D1 dopamine receptor. HEK293 TREx D1 cells, calcium flux, dopamine EC80; active compounds read low. AID 504652. P21728. activity change, negative = inhibition, % at 10 µM. 360,000 compounds, 3.2% hits; in the data active = activity change below about -30%; note: % is set by controls: 0 for no effect and ±100 for the full control effect
#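 Kinetic fluorescence of a calcium dye serves as the read-out. D1-expressing Hek293 Trex cells, induced overnight at 30 C, are exposed to compound for 180 s before an EC80 dopamine addition, then read 180 s further.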
# TRHR PAM: allosterically enhances the human TRH receptor | enhancement, % at 2 µM | TRHR cells, fluo-8 calcium fluorescence, EC20 TRH enhancement | AID 493056 | 360,000 compounds, 0.66% hits; in the data active = enhancement above about 30%; note: 0% is about no effect
#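 Enhancer read-out: after compound pinning and an initial kinetic agonist-mode read, an EC20 of TRH (10 nM final) was injected and fluo-8 calcium signal (Ex 480/Em 530) followed at 1 s/cycle for 100 cycles in TRHR-expressing cells.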
# D1 ag: human D1 receptor agonism; activation, % at 2 µM; 360,000 compounds, 1% hits; HEK293 T-REx D1 cells, calcium flux, agonist mode; P21728; AID 504660; note: 0% is about no effect
#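 Tetracycline-induced HEK293 TREx D1 cells, force-coupled to calcium signalling, were dye-loaded with a no-wash calcium kit. Compound was pin-added after a 10 s baseline. Fluorescence was read kinetically at 1 cycle/s for 180 s, with calcium rises flagged as agonism.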
# The depositor's hits bear a star; / = not tested or not shown. In the library only some 4.7% were active in any assay of this set; here they are far more common. Cut-off read from the data, not from the text of the source, unless noted: active = activation above about 30%; inactive = the rest.
SMILES,D1 potentiator,TRHR ag,D1 antag,TRHR PAM,D1 ag
Cc1ccc2cc(CN(Cc3nnnn3Cc3ccco3)CC3CCCO3)c(=O)[nH]c2c1C (configuration not stated),0,0,-35*,-2,-2
COc1ccc(Br)cc1CNC(=O)c1cc(=O)[nH]c2ccc(S(=O)(=O)N3CCCCC3)cc12,0,1,-11,9,-3
CCOC(=O)Cc1csc(NC(=O)CSc2ncnc3c2cnn3-c2ccccc2Cl)n1,-6,0,-78*,-1,11
COc1ccc(-c2cc(C(=O)O)c3c(C)nn(-c4ccccn4)c3n2)cc1,-5,-1,-40*,-1,4
CC(C)CNC1CCS(=O)(=O)C1 (configuration not stated),10,-1,-13,-2,1
O=C(COC(=O)c1ccc(S(=O)(=O)NCc2ccco2)cc1)NCc1ccc(F)cc1,-4,1,-41*,0,4
COc1ccc(NC2=C(c3ccc(OC)cc3)C(=O)c3ccccc32)cc1,-7,1,-18,-15,-1
O=C(CSc1nc(-c2ccccc2)no1)N1CCCCC1,1,0,-10,-4,8
COc1ccc(-c2ccc3c(c2)S(=O)(=O)c2cccc(C(=O)NC[C@@H]4CCCO4)c2C3=O)cc1OC,-3,0,-36*,3,-1
CCN(CC)Cc1c(-c2ccccc2)[nH]c2ccc(C)cc2c1=O,-13,0,-48*,10,0
C/C(=N\NC(=O)c1c(Cl)cnn1C)c1ccc(NC(=O)c2ccc(Br)o2)cc1,-8,0,-43*,12,2
CCc1cccc(C)c1NC(=O)c1cnn(-c2ccc(OC)cc2)c1C1CCN(C(=O)OC(C)(C)C)CC1,-3,-1,19,13,5
CCN(Cc1ccccc1)Cc1c(O)ccc2c(=O)c(-c3ccccc3OC)c(C(F)(F)F)oc12,0,0,-2,-13,-1
COc1ccc(OC)c(S(=O)(=O)Nc2cccc(-c3ccc(N4CCCCC4)nn3)c2)c1,2,-1,-6,-2,3
COc1cc(CCCN2C(=O)C(=O)NC[C@@H]2c2ccccc2)cc(OC)c1OC,-5,0,-1,5,1
COc1ccccc1CC(=O)NCCc1ccccc1,0,-1,-5,-4,0
CCOc1cc(CNCCSc2nnnn2-c2ccccc2)ccc1OC,-1,1,-11,-2,30*
O=C(CSc1nccn1-c1ccc(F)cc1)Nc1ccc(OC(F)(F)F)cc1,-5,0,-76*,1,0
CC(=O)c1cc(C#N)c(N2CCN(c3ccccc3)CC2)nc1C,-10,1,-43*,-2,4
Cc1ccc(NC(=O)CSc2ccc(-c3ccccn3)nn2)c(C)c1,-3,-1,6,-7,1
CCOc1cc(CNCCCN2CCOCC2)cc(Br)c1OCc1ccccc1Cl,0,2,-12,11,67*
Cc1ccc(N/C=C/c2onc(C)c2[N+](=O)[O-])cc1,3,9,4,-3,33*
COc1ccc(N2CCN(CCCNC(=O)C(=O)c3c[nH]c4ccccc34)CC2)cc1,-3,0,-21,1,9
S=c1[nH]nc(-c2ccc3ccccc3n2)n1-c1cc(Cl)cc(Cl)c1,-11,-1,-26,-2,41*
Cc1ccc(CONC(=O)c2ccc(C)cc2)cc1,-5,-2,-30*,4,1
CC/C(=N\NC(=S)Nc1cccc(C)c1)c1ccccc1,-5,0,1,-4,4
CN(C)CC/C=C1/c2ccccc2COc2ccccc21,-4,1,-74*,-3,9
